# Screening data: PubChem BioAssay, National Center for Advancing Translational Sciences (NCATS)
# HT1080 IDH1KD tx: qHTS for induction of synthetic lethality in tumor cells producing 2HG: qHTS for the HT-1080-IDH1KD cell line. HT-1080 IDH1 knockdown viability, ATP luminescence, 48 h. Potency, µM (doses to about 46.1 µM), most hits filed as cytotoxic. 360,000 compounds, 2% hits
#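 Luminescent ATP read-out (CellTiter-Glo, 10 min at room temperature) after 48 h compound exposure at 37 °C gave viability of IDH1-knockdown HT-1080 cells. Activity was normalised to DMSO and cell-free wells, then fitted as concentration-response curves.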
# HepG2 viability: qHTS for Inhibitors of TGF-b: Cytotox Counterscreen; 410,000 compounds, 0.76% hits; Potency, µM (titrated, usually from 46.1 µM), most hits filed as cytotoxic; HepG2 CAGA-GFP viability, ATP luminescence, 18 h
#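 HepG2 CAGA-GFP cells (1000/well, DMEM with 1% FBS) received compound, then TGF-beta at 500 pg/mL final, and were incubated 18 hours at 37 degrees C. Viability was read by CellTiter-Glo luminescence. Media-only wells were set as complete cell-killing and DMSO as no toxicity.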
# TGFb inhibitor: qHTS for Inhibitors of TGF-b; 410,000 compounds, 1.2% hits; Potency, µM (highest dose often 46.1 µM), actives largely listed as inhibitors; HepG2 CAGA-GFP TGF-b/SMAD3 reporter, GFP fluorescence, 18 h; TGF-beta stimulated, 500 pg/mL final; note: nearly all actives have a fitted effect of over 65% in size
#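 Cell-based qHTS in HEPG2 carrying a CAGA-GFP Smad reporter; compounds added before 500 pg/mL final TGF-beta, 18 h incubation at 37 degrees C, GFP fluorescence quantified per cell by imaging cytometry.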
# ATXN2 expr inh: Primary qHTS for Inhibitors of ATXN expression. 360,000 compounds, 0.72% hits. HEK-293 ATXN2-luciferase reporter, luminescence, 24 h. Potency, µM (titrated, usually from 57 µM), actives largely listed as inhibitors; note: nearly all actives have a fitted effect of over 55% in size
#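 qHTS (up to 57 uM final) was run with 24 h compound exposure of reporter cells at 37 °C. Each well was multiplexed: SteadyGlo luminescence measured ATXN2-luciferase expression after a fluorogenic Gly-Phe-AFC viability readout (25 uM final).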
# HT1080NT lethal: qHTS for induction of synthetic lethality in tumor cells producing 2HG: qHTS for the HT-1080-NT fibrosarcoma cell line. AID 686970, 2013. Potency, µM (doses to about 46.1 µM), hits mostly cytotoxic. HT-1080-NT fibrosarcoma viability, CellTiter-Glo ATP luminescence, 48 h. 360,000 compounds, 1.6% hits;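 note: NT is the 2HG producing partner of a matched IDH1 knockdown line; nearly all actives have a fitted effect of over 55% in size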
#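 Viability of the 2HG-overproducing fibrosarcoma line after 48 hours of compound exposure at 37 degrees C was determined by luminescence with CellTiter-Glo, and concentration-effect curves were then fitted and categorized.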
# S2 tox: Viability Counterscreen for Primary qHTS for Inhibitors of ATXN expression. S2 cells (HEK-293 line with an ATXN2-luciferase reporter) viability, CellTiter-Fluor protease fluorescence, 24 h. Potency, µM (doses to about 56.7 µM), usual class: cytotoxic. 400,000 compounds, 0.49% hits. AID 651635, 2014; note: nearly all actives have a fitted effect of over 40% in size
# A number is an active result; i = inactive; ? = inconclusive; nt = no result given; ! = not active in a repeat. The list is not random: actives were taken first. Their share in the collection is about 3.9%. Calls come from the whole dose curve; as a rule, active = well fitted curve in the direction sought with a large enough effect; inconclusive = small, poorly fitted or top-dose-only effect, or another doubt; inactive = no such curve, though single readings can be large; an effect the other way counts as inactive or inconclusive.
SMILES,HT1080 IDH1KD tx,HepG2 viability,TGFb inhibitor,ATXN2 expr inh,HT1080NT lethal,S2 tox
Cc1ccc2c(c1)-c1nc(-c3ccc4c(c3)NC(=O)CO4)cc(-c3ccc(F)cc3)c1CO2,nt,i,i,i,nt,i
CC(=O)c1ccc(NS(=O)(=O)c2cc(-c3cc(C)no3)ccc2C)cc1,nt,i,i,i,nt,i
Nc1c(C(=O)Nc2cccc(C(=O)O)c2)sc2nc3c(cc12)CCCC3,i,i,i,4µM,i,i
O=C(O)CC/C(=N/Nc1ccc([N+](=O)[O-])cc1)C(=O)O,5.8µM,i,i,i,1.6µM,?
CCN(CC)CCNC(=O)CCc1c(C)nc2c(c(C)nn2-c2ccc(C)cc2)c1C,?,i,?,?,18µM,i
COc1ccc(C2CC(c3cccs3)=NN2C(=O)CCl)cc1OC (stereo unspecified),7.31µM,7.08µM,10µM,12.6µM,4.61µM,11.2µM
COc1cccc(C2=NS(=O)(=O)N(C)C(C(=O)Nc3ccccc3SC)=C2)c1,nt,i,i,i,nt,i
CCc1ccc(S(=O)(=O)Nc2cc3c(cc2C)n(C)c(=O)c(=O)n3C)cc1,nt,i,i,i,nt,i
COC(=O)c1ccccc1NC(=O)CSc1nc2ccccc2c(=O)[nH]1,i,i,i,i,i,i
c1ccc(-c2c(-c3ccccc3)n(Cc3ccco3)c3ncnc(NCCCn4ccnc4)c23)cc1,18.4µM,20µM,?,?,18.4µM,nt
Cc1cc(C)cc(NS(=O)(=O)c2ccc3[nH]cc(C(=O)NCc4ccccc4Cl)c(=O)c3c2)c1,nt,i,12.6µM,i,nt,?
CC1Sc2n(c3ccccc3[n+]2C)N=C1c1ccccc1 (stereo unspecified),7.3µM,i,i,i,i,i
CC(C)c1cccc(-c2csc(C(C)(O)c3ccc(F)c(F)c3)n2)c1 (stereo unspecified),?,20µM,?,i,?,i
Cc1cc(CNC(=O)CCN2Cc3cc(Cl)ccc3OC(C)C2)nn1C (stereo unspecified),nt,nt,nt,nt,nt,i
O=C(C=Cc1ccc(/C=C/C(=O)Nc2ccc(C3=NCCN3)cc2)cc1)Nc1ccc(C2=NCCN2)cc1,nt,nt,nt,i,nt,nt
Cc1ccc(C2CC(C(F)(F)F)n3nc(C(=O)NCc4c(C)nn(C)c4C)c(Cl)c3N2)cc1 (stereo unspecified),?,i,13µM,?,?,i
COc1ccc(OC)c(NC(=O)NC2CCCCCCC2)c1,i,i,i,i,i,i
C=C1C(=O)CC2=C1[C@](Cc1ccc(F)cc1)(C(=O)OC)N(C(=O)c1ccccc1)C2,?,nt,nt,i,?,?
O=C(O)c1ccccc1C(=O)NCc1ccc(F)cc1,i,i,i,i,i,i
COc1ccc(CNCc2cn(-c3cccc(F)c3)nc2-c2ccc(C)o2)cc1,?,i,13µM,nt,i,?
c1ccc(C2=NNC(=NC3CC3)SC2)cc1,17.8µM,7.08µM,i,?,?,i
C=C1C=C(C)n2ncc(C(=O)Nc3ccc(NC(C)=O)c(Cl)c3)c2N1,nt,i,i,nt,nt,nt
CCN(CC)c1ccc(Nc2cc3n(c(=O)n2)CCc2cc(OC)c(OC)cc2-3)cc1,?,i,i,i,26µM,i
Cc1ccc(C(=O)Nc2cccc(C(=O)O)c2)cc1,?,i,i,2.5µM,i,i
C/C=C1\COC(C(=O)NCCOCCO)(C(F)(F)F)C=C1C=C1CCCCC1 (stereo unspecified),nt,i,13µM,nt,nt,nt
SMILES,HT1080 IDH1KD tx,HepG2 viability,TGFb inhibitor,ATXN2 expr inh,HT1080NT lethal,S2 tox
COc1ccccc1NC(=S)N(Cc1ccco1)Cc1cc2cccc(C)c2[nH]c1=O,i,i,i,i,i,i
Cc1c(CN(C)C(=O)c2cc(-c3ccccc3)nc3ccc(Br)cc23)cnn1C,nt,i,i,22µM,nt,?
Cc1cccc(NC(=S)NNc2ncc(C(F)(F)F)cc2Cl)c1,i,i,?,?,i,i
CCCc1oc2ccc(NS(=O)(=O)c3ccc(OCC)cc3)cc2c1C(=O)OCC,nt,i,?,nt,nt,nt
CC(C)CN(C(=O)COC(=O)C12CC3CC(CC(C3)C1)C2)c1c(N)n(Cc2ccccc2)c(=O)[nH]c1=O,?,i,i,14.1µM,?,22.4µM
CCN(C[C@H]1N[C@@](CC)(C(=O)OC)[C@H]2C(=O)N(Cc3ccccc3)C(=O)[C@@H]12)C(=O)c1ccc(C(C)(C)C)cc1,21µM,i,?,?,?,16µM
Cc1c(Cl)ccc2sc(N3CCN(C(=O)CS(=O)(=O)c4ccccc4)CC3)nc12,nt,i,10µM,20µM,nt,?
CC(=O)c1c(C)oc2ccc(NS(=O)(=O)c3ccc(F)cc3C)cc12,i,i,?,i,i,i
Cc1ccc(C)c(Cn2c3ccccc3c3cnn(CC(=O)NC4CCC(C)CC4)c(=O)c32)c1 (stereo unspecified),nt,i,i,i,nt,i
CCCCCCCCNC(C)C(O)c1ccc(SC(C)C)cc1 (stereo unspecified),?,i,?,25.1µM!,23.1µM,?
Cc1cccn2c(=O)c(C(=O)NCc3ccccc3Cl)c(O)nc12,nt,i,i,i,nt,i
Cc1cc(C(=O)CSc2nnc(-c3cccs3)n2Cc2ccccc2)c(C)n1C,i,i,?,i,i,i
CC(C)(C)c1nnc(NS(=O)(=O)c2ccccc2)s1,nt,nt,nt,i,nt,i
COc1cc(OC)nc(-n2ncc(Br)c(Br)c2=O)n1,1.64µM,11.2µM,3.55µM,?,1.64µM,nt
CCCc1nc2ccc(Br)cn2c1Cc1ccccc1OC,?,i,15.8µM,?,?,22.4µM
c1ccc(OCCOCCN2CCN(C(c3ccccc3)c3ccccc3)CC2)cc1,i,i,?,i,i,i
COC(=O)/C(=C\c1cc(OC)c(OC)c(OC)c1)c1nc2ccccc2[nH]1,?,i,i,i,?,i
Cc1cnc(C=NNC(N)=S)c2cccc(N)c12,?,i,10µM,?,i,?
OC(CN1CCN(c2ccccn2)CC1)Cn1c2ccc(Cl)cc2c2cc(Cl)ccc21 (stereo unspecified),16.4µM,i,i,i,?,i
CCCCN(CC)S(=O)(=O)c1ccc(C(=O)N(CCCN(C)C)c2nc3cc(C)cc(C)c3s2)cc1,?,i,?,?,20.6µM,?
Cc1cc(C)cc(-n2ccnc2SCC(=O)Nc2ccc3c(c2)OCO3)c1,nt,i,i,i,nt,i
CCn1c(-c2ccccc2F)nc2cc(C(=O)NCc3ccc(C)o3)cc(NC(C)=O)c21,nt,nt,nt,nt,nt,i
